From PubChem
Hits are enriched below; roughly 11% of the tested compounds scored in any of these assays.
HP1b binding inh = blocks HP1-beta chromodomain binding to methylated histone tails; AlphaScreen HP1-beta / biotin-H3K9me3 peptide binding; Potency, µM (top dose mostly 114 µM), inactives show top-dose activity change, negative = inhibition, most hits filed as inhibitors; P83916; actives 0.56% (n = 390,000); further: nearly all actives have a fitted effect of over 70% in size
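HP1-beta protein (50 nM final) preincubated 30 min at room temperature with biotinylated H3(1-18)K9me3 peptide (50 nM) in PBS pH 7.4, 0.01% Tween-20, then compound added for 30 min. AlphaScreen streptavidin donor/nickel chelate acceptor beads (10 ug/mL final), 30 min dark, luminescence read.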
G9a block = G9a (human) methyltransferase inhibition | G9a H3K9 monomethylation, AlphaScreen, 2 h | Q96KQ7 | Potency, µM (highest dose often 102 µM), for inactives: top-dose activity, negative = inhibition, usual class: inhibitors | actives 8.8% (n = 350,000); further: on the % scale 0 is the no-effect control and ±100 the full control effect; nearly all actives have a fitted effect of over 75% in size
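G9a (20 nM) was preincubated 15 min with compound, then reacted 2 h at room temperature with 500 nM biotin-H3K9 peptide and 20 µM SAM. Monomethyl-H3K9 detected by AlphaScreen using anti-H3K9me1 antibody.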
L3MBTL1 inh = L3MBTL1 (human) inhibition; Q9Y468; AlphaScreen L3MBTL1–H3K9me1 peptide binding; Potency, µM (doses to about 57.1 µM), for the others: at the highest dose activity, negative = inhibition, most hits filed as inhibitors; actives 0.66% (n = 230,000); further: on the % scale 0 is the no-effect control and ±100 the full control effect; nearly all actives have a fitted effect of over 60% in size
Target sequence (Q9Y468 whole entry, looked up): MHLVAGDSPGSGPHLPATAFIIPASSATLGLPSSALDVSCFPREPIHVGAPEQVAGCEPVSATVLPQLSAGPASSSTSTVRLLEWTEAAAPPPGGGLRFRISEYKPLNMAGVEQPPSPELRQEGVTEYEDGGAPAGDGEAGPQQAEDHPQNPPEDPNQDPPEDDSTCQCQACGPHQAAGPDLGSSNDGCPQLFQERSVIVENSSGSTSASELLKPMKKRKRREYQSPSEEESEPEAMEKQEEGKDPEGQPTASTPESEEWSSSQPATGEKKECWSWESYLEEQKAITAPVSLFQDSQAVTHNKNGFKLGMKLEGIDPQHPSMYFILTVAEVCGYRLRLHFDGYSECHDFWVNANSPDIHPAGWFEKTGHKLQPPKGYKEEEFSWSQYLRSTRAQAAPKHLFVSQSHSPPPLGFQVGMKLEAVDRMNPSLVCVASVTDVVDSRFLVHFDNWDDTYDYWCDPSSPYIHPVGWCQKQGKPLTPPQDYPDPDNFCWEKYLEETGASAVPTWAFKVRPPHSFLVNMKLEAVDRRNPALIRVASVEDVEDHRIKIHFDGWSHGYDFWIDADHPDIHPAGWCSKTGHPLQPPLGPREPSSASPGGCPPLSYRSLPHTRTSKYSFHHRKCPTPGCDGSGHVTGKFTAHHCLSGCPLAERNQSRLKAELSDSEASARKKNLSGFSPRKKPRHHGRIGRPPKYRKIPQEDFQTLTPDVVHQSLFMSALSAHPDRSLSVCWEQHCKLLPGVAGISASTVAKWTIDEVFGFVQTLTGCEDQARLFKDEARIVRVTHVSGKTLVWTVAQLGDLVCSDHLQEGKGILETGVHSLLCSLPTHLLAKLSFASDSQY
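L3MBTL1 50 nM + b-AHA-H3(1-15)K9me1 75 nM, 30 min RT; compound added, 30 min RT; streptavidin donor/Ni-chelate acceptor beads 10 ug/mL each final, 30 min RT dark; AlphaScreen read.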
BAZ2B block = inhibitors of human BAZ2B bromodomain; Q9UIF8; AlphaScreen BAZ2B-H3K14Ac peptide displacement; Potency, µM (titrated, usually from 114 µM), for inactives: top-dose activity change, negative = inhibition, actives largely listed as inhibitors; actives 4.4% (n = 360,000); AID 504333; further: on the % scale 0 is the no-effect control and ±100 the full control effect; nearly all actives have a fitted effect of over 60% in size
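Multi-concentration screen (max 110 uM) measuring displacement of acetylated histone H3 peptide from BAZ2B by AlphaScreen, using 50 nM protein, 50 nM peptide and 10 ug/mL streptavidin donor plus Ni-chelate acceptor beads.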
JMJD2A Tudor inh = JMJD2A Tudor domain (human) inhibition | O75164 | AlphaScreen JMJD2A-Tudor / H3K4me3 peptide binding | Potency, µM (series often up to 114 µM), inactives show at the top dose activity change, negative = inhibition, usual class: inhibitors | actives 4.4% (n = 390,000); further: on the % scale 0 is the no-effect control and ±100 the full control effect; nearly all actives have a fitted effect of over 50% in size
The depositor's hits bear a star; [ ] = remark or other dose. The call rests on the fitted dose curve; in most records, active means well fitted inhibition curve with a large enough effect; inconclusive means small, poorly fitted or top-dose-only effect; inactive means no such curve, though single readings can be large or run the other way. Potency means the concentration at half of the fitted maximal effect.

Screening Clc1ccc(CN2CCN(c3ncccn3)CC2)cc1 returned HP1b binding inh 12%, L3MBTL1 inh 4%, BAZ2B block inconclusive and JMJD2A Tudor inh 13µM*.
Screening Cc1ccc(-c2ccc(/C=N/N3C(=O)C4C5C=CC(C6CC56)C4C3=O)o2)c([N+](=O)[O-])c1 (stereo not given) returned HP1b binding inh -15%, G9a block 45µM*, L3MBTL1 inh -21%, BAZ2B block inconclusive and JMJD2A Tudor inh -25%[57.1 µM].
COc1cccc(/C=C2/C(=O)NN(c3ccc(C)c(C)c3)C2=O)c1 was read as HP1b binding inh 8%, G9a block 45µM*, L3MBTL1 inh -4%, BAZ2B block -27%[57.1 µM] and JMJD2A Tudor inh -31%.
Screening O=c1c(S(=O)(=O)c2ccccc2)cn(Cc2ccc(F)cc2)c2cc(N3CCCC3)c(F)cc12 returned HP1b binding inh 25%, G9a block 2%[59 µM], BAZ2B block 1% and JMJD2A Tudor inh -1%.
For COCCCNC(=O)CN1C(=O)c2cccnc2Sc2ccccc21 the results were HP1b binding inh 29%, G9a block 3%[59 µM], BAZ2B block -1% and JMJD2A Tudor inh -5%.
Screening Clc1ccc2c(NNc3ccccc3Cl)ccnc2c1 returned HP1b binding inh -18%, G9a block 3.2µM*, L3MBTL1 inh inconclusive, BAZ2B block 2µM* and JMJD2A Tudor inh inconclusive.
N/C(=N\NC(=O)Nc1ccc(Cl)cc1)c1ccccn1 was read as HP1b binding inh -1%, G9a block -28%, L3MBTL1 inh inconclusive, BAZ2B block 16µM* and JMJD2A Tudor inh 45µM*.
For CCOc1ccccc1N1CC(C(=O)N2CCc3ccccc3C2)CC1=O (stereo not given) the results were HP1b binding inh -9%, G9a block 29%[12.7 µM], BAZ2B block -8% and JMJD2A Tudor inh 28µM*.
`O=C(COC(=O)Cn1cc(C(F)(F)F)ccc1=O)NCc1ccccc1` gave HP1b binding inh 2%, G9a block -19%, L3MBTL1 inh 0%, BAZ2B block 12% and JMJD2A Tudor inh -10%.
`Cc1ccc(N2C(=O)CS(=O)(=O)C23C(=O)N(Cc2ccc(Cl)cc2)c2ccccc23)cc1C` (stereo not given) gave HP1b binding inh 28%, G9a block -47%[59 µM], BAZ2B block 4%[57.1 µM] and JMJD2A Tudor inh -16%.
NC(=S)NNc1ccnc2cc(Cl)ccc12 was read as HP1b binding inh inconclusive, G9a block 1µM*, L3MBTL1 inh -3%, BAZ2B block 50µM* and JMJD2A Tudor inh 45µM*.
Screening O=C(NC(=S)Nc1ncccn1)c1ccc(F)cc1 returned HP1b binding inh -19%, G9a block 8.9µM*, BAZ2B block inconclusive and JMJD2A Tudor inh -22%.
For OC1CC(c2ccco2)NC2(CCCCC2)C1 (stereo not given) the results were HP1b binding inh -55%, G9a block 8.9µM*, L3MBTL1 inh -4%, BAZ2B block inconclusive and JMJD2A Tudor inh 7.9µM*.
Screening O=C1CCCC2=C1C(c1ccc3c(c1)OCO3)c1c([nH]n(-c3ccccc3)c1=O)N2 (stereo not given) returned HP1b binding inh -4%, G9a block 40µM*, L3MBTL1 inh -6%, BAZ2B block -4% and JMJD2A Tudor inh -23%.
For CC(C)(C)c1ccc(C(=O)Nn2c(CCC(=O)O)ccc2-c2cccs2)cc1 the results were HP1b binding inh 2%, G9a block 4%[12.7 µM], BAZ2B block inconclusive and JMJD2A Tudor inh -33%.
COc1ccc(-n2ccnc(NCCc3ccc(S(N)(=O)=O)cc3)c2=O)cc1 was read as HP1b binding inh -1%, G9a block inconclusive, BAZ2B block -13% and JMJD2A Tudor inh -22%.
Screening Cc1ccc(OCC(=O)Nc2ccc3nc(SCCOc4ccccc4)sc3c2)cc1 returned HP1b binding inh 30%, G9a block -5%[59 µM], BAZ2B block -11% and JMJD2A Tudor inh -11%.
For CCN(C(C)=O)c1cnc(C=NNC(N)=S)c2ccccc12 the results were HP1b binding inh 2% and JMJD2A Tudor inh 56µM*.
For Cc1ccc2nc(NC(=O)CNS(=O)(=O)c3ccc(Br)s3)sc2c1 the results were HP1b binding inh 6%, G9a block inconclusive, L3MBTL1 inh 3%, BAZ2B block -15% and JMJD2A Tudor inh 50µM*.
CC(NCc1cccc(S(=O)(=O)N(C)C)c1)c1ccc(F)cc1 (stereo not given) was read as HP1b binding inh -32%, L3MBTL1 inh 5%, BAZ2B block 50µM* and JMJD2A Tudor inh 22µM*.
CCC(=O)Nc1ccc2c(c1)nc1n2CCN(CCOC)C1 was read as HP1b binding inh 63%, G9a block 32µM*, BAZ2B block -14% and JMJD2A Tudor inh 1%.
CCN1CCCC1CN(Cc1cc2cc(C)cc(C)c2[nH]c1=O)C(=O)Nc1ccccc1OC (stereo not given) was read as HP1b binding inh 13%, G9a block 50µM*, L3MBTL1 inh -1%, BAZ2B block -11% and JMJD2A Tudor inh -13%.
`Cc1ccc(CN2C(=O)C3(SCC(=O)N3c3ccc(C)c(C)c3)c3ccccc32)cc1` (stereo not given) gave HP1b binding inh 7%, G9a block -53%[59 µM], BAZ2B block inconclusive and JMJD2A Tudor inh -16%.
`CC[n+]1c(/C=C/Nc2ccccc2)sc2ccccc21` gave HP1b binding inh 19%, G9a block 7.9µM*, L3MBTL1 inh 6%, BAZ2B block -6% and JMJD2A Tudor inh -18%.
Screening CCCCNC(=O)CCn1c(=O)c2cccn2c2cccnc21 returned HP1b binding inh 36%, G9a block 40%[59 µM], BAZ2B block -34% and JMJD2A Tudor inh 5%.
For CC(C)(C)NC(=O)CSc1nc(-c2ccccc2)c(-c2ccccc2)[nH]1 the results were HP1b binding inh 32%, G9a block 16%[12.7 µM], BAZ2B block 4% and JMJD2A Tudor inh -19%.
CC1/C(=N/O)CC(c2ccco2)NC1c1ccco1 (stereo not given) was read as HP1b binding inh 12%, G9a block 11%[59 µM], L3MBTL1 inh -3%, BAZ2B block -1% and JMJD2A Tudor inh -10%.
Screening Cc1cc(C=C2C(=O)c3ccccc3C2=O)c(C)n1-c1cccc(C(=O)O)c1 returned HP1b binding inh -15%, G9a block 40µM*, BAZ2B block inconclusive and JMJD2A Tudor inh -38%.
Screening c1cncc(CNc2ccnc(-c3cccnc3)n2)c1 returned G9a block -5%[0.501 µM].
Cc1ccc(NC2=C/C(=N/S(=O)(=O)c3cccs3)c3ccccc3C2=O)cc1C was read as HP1b binding inh -17%, G9a block 0%[59 µM], L3MBTL1 inh -11%, BAZ2B block inconclusive and JMJD2A Tudor inh -24%.
For COc1ccc(C2=NC3(CCCCCC3)N(CC(=O)Nc3cccc(Cl)c3)C2=O)cc1 the results were HP1b binding inh 36%, G9a block -30%[59 µM], BAZ2B block -1% and JMJD2A Tudor inh -13%.
`COc1ccc(CN2CCc3ccc(NC(=O)CCc4ccccc4OC)cc3C2)c(O)c1` gave HP1b binding inh 24%, G9a block inconclusive, BAZ2B block -31% and JMJD2A Tudor inh -25%.
